# Source: PubChem
# USP28 block – inhibitors of human USP28 deubiquitinase; inhibition, % at 25 µM; purified USP28, Ub-rhodamine cleavage fluorescence, 30 min; hit rate 3% among 47,000; Ubiquitin carboxyl-terminal hydrolase 28 (Homo sapiens), Q96RU2
# USP8 inh – inhibitors of human USP8 deubiquitinase; Ubiquitin carboxyl-terminal hydrolase 8 (Homo sapiens), P40818; purified USP8, Ub-rhodamine cleavage fluorescence, 30 min; inhibition, % at 20 µM; hit rate 4.2% among 47,000; AID 1645853, 2021
# USP30 block – inhibitors of human USP30 deubiquitinase. hit rate 5.3% among 47,000. Ubiquitin carboxyl-terminal hydrolase 30 (Homo sapiens), Q70CQ3. purified USP30, Ub-rhodamine cleavage fluorescence. AID 1645860, 2021. inhibition, % at 25 µM
# Target sequence (Q70CQ3 whole entry, looked up): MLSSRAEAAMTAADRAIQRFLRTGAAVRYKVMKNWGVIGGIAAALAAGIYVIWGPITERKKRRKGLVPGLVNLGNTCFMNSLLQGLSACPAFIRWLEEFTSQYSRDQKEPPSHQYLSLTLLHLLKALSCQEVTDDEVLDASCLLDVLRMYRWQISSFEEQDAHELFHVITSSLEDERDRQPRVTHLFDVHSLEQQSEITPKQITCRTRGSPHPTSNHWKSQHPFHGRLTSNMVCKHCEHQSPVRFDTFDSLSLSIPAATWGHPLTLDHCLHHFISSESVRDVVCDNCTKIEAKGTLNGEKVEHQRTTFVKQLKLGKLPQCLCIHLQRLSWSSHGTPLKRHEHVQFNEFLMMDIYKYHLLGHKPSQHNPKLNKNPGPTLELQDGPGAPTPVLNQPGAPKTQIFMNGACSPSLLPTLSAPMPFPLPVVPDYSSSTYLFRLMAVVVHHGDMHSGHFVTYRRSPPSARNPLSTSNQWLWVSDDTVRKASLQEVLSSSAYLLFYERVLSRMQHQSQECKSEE
# USP10 inh – inhibitors of human USP10 deubiquitinase. Ubiquitin carboxyl-terminal hydrolase 10 (Homo sapiens), Q14694. purified USP10, Ub-rhodamine fluorescence, 60 min. inhibition, % at 20 µM. hit rate 1.1% among 47,000. AID 1645856, 2021
# USP17 block – inhibitors of human USP17 deubiquitinase; purified USP17, Ub-rhodamine cleavage fluorescence, 3 h; inhibition, % at 50 µM; hit rate 6.5% among 47,000
# Starred values were filed as active, the others as inactive; i = inactive; . = not tested or not shown. Only some compounds are listed: those with a hit (about 14% of all), similar ones and a draw of the others. Rule as the data show it: active = inhibition above about 30%; inactive = the rest.
SMILES,USP28 block,USP8 inh,USP30 block,USP10 inh,USP17 block
CC(C)Oc1ccc(C(=O)OCC(=O)Nc2ccc(Oc3ccccc3)cc2)cc1,9,13,4,13,5
COc1cccc(OC)c1C(=O)C1CC(=O)Nc2n[nH]c(C)c21 (centres undefined),-2,2,5,-1,-2
O=c1c2[nH]c3ccc(Br)cc3c2ncn1CCO,1,-4,3,-1,24
FC(F)(F)c1ccc(-c2nc(-c3ccc4c(c3)OCCCO4)cs2)cc1,11,16,33*,0,19
CO/C=C/C(=O)c1cc2cnc3c(=N)cc(NC(C)=O)c([nH]1)c23,43*,42*,-26,-7,54*
Cc1ccc(-c2ncc(C(=O)Nc3ccccc3Cl)c(-c3ccncc3)n2)cc1,-68,31*,-431,-10,-26
Cc1nc2c(NC(=O)COc3ccccc3C)cccn2n1,-4,-4,0,-2,11
COc1ccc(NC(=O)CCCSc2nc3ccccc3[nH]2)cc1OC,6,1,-8,-3,-2
Cc1nc(C(=O)NC2CCCCC2)cc2c1[nH]c1ccccc12,-28,-11,-60,-8,23
O=C1CC(c2cccc(Cl)c2Cl)c2c(nc(-c3ccccc3)[nH]c2=O)N1 (centres undefined),-7,21,24,5,16
Cc1ccc(N2CCN(CCc3nc4cc(NC(=O)Nc5ccccc5)ccc4n3C)CC2)cc1,-1,-3,8,-1,43*
COc1ccc2[nH]c3c(N4CCN(c5ccccc5F)CC4)ncnc3c2c1,7,16,10,0,41*
COc1ccc(Cl)cc1NC(=O)Cn1c(=O)n(CCCC(=O)NCc2ccc(C)cc2)c(=O)c2sccc21,-2,68*,20,69*,20
Cc1cccc(CSCCNC(=O)CN2C(=O)c3cccc4cccc2c34)c1,4,0,23,-1,41*
Cc1ccccc1NC(=O)c1ccn(COc2ccc(Cl)cc2)n1,59*,19,19,6,19
O=C(CSc1ncn(-c2ccccc2)n1)Nc1ccc(Cc2ccncc2)cc1,46*,9,39*,15,41*
COC(=O)c1ccccc1Nc1c(-c2ccc(N3CCOCC3)cc2)nc2cnccn12,0,7,-20,-2,-3
COc1cccc(CNC(=O)[C@H](C)NC(=O)N2CCn3c2nc2ccccc23)c1,-7,-1,-1,-4,-22
COc1ccc(CC(=O)NCc2ccc3[nH]c(C)cc3c2)cc1,10,14,-50,-4,56*
Cc1ccc(S(=O)(=O)NCc2ccc(C(=O)NCCc3ccc(S(N)(=O)=O)cc3)cc2)cc1,69*,63*,88*,49*,88*
Cc1cc(F)ccc1NC(=O)CCc1ccc(S(=O)(=O)N2CCOCC2)cc1,3,5,19,4,11
COc1cccc(C(=O)Nc2cc3c4c(c2)CC(=O)N4CCC3)c1,33*,65*,-18,-1,17
Cc1cc(C)n(Cc2c(C(=O)NCC3CCCO3)noc2C)n1 (centres undefined),-2,10,10,0,0
CCN1CCCC1CNC(=O)Cn1ncn2nc(-c3ccc(OC)cc3)cc2c1=O (centres undefined),-7,-3,-13,-1,17
COc1ccc(Nc2nc(NCc3ccccc3)nc3c2cnn3C)cc1,-1,0,28,-1,32*
SMILES,USP28 block,USP8 inh,USP30 block,USP10 inh,USP17 block
Nc1nonc1C(=O)NCCNCc1cccc(OCc2ccc(Cl)cc2)c1,56*,-3,17,2,9
CCCn1c(NC(=O)Cc2ccc(OC)c(OC)c2)nc2ccccc21,0,64*,-20,-2,10
CC(C)=CCC[C@](C)(O)[C@H]1CC[C@]2(C)[C@@H]1CC[C@@H]1[C@@]3(C)CCC(=O)C(C)(C)[C@@H]3CC[C@]12C,9,19,23,20,15
CC(CNC(=O)Cn1c(=O)c2cccn2c2ccccc21)c1ccccc1 (centres undefined),14,27,32*,10,17
CC1CCC2C(C)(C)C(O)CCC2(C)C12Cc1c(cc3c(c1O)CN(CCCCC(=O)O)C3=O)O2 (centres undefined),12,-63,-38,-16,49*
Cc1nc(N2CCN(C)CC2)ncc1C(=O)N1CCN(c2ccc(F)cc2)CC1,6,14,17,0,11
CSC1=N/C(=C/c2ccccc2)C(=O)N1c1ccc(F)c(Cl)c1,14,14,33*,1,25
COc1ccccc1CC(=O)N(C)C(c1ccccc1)c1ccccc1,26,-5,52*,10,27
CC(=O)c1ccc(N2C(=O)N(CC(=O)c3ccc(Cl)cc3)c3ccccc3S2(=O)=O)cc1,6,5,4,-2,-1
Cc1c(CC(=O)N2CCN(c3ncccn3)CC2)c(=O)oc2cc(O)ccc12,-3,4,-9,4,63*
Cc1nc2cc(NC(=O)C3CN(C(=O)c4cnccn4)C3)ccc2s1,54*,-25,4,0,-16
c1ccc2c(c1)nc(NC1CC1)c1nncn12,-49,-5,-151,-3,-46
CCN(CCCNC(=O)CCc1nnc2n(Cc3ccccc3)c(=O)c3ccccc3n12)c1cccc(C)c1,17,10,42*,6,.
CC1CCN(c2ccc3ccc(C(=O)NCc4ccccn4)cn23)CC1,-207,-42,i,-5,-144
COc1cc(C)ccc1OCC(=O)N1CCC(c2nc3ccccc3cc2C(N)=O)CC1,0,5,7,-1,-6
CCCc1cc(=O)n2[nH]c(-c3ccc(C)cc3)cc2n1,-10,2,-7,1,43*
Cc1nnc(NCCO)c2c1nnn2Cc1ccccc1Cl,10,2,0,0,-6
O=C(Nc1ccc(CN2CCOCC2)cc1)c1cc2cc(Br)ccc2o1,47*,2,-34,-2,5
Cc1ccc(CNC(=O)c2c(O)c3cccc4c3n(c2=O)CC4)cc1,-17,59*,-14,0,-11
